In the library only some 7.3% were active in any assay of this set; here they are far more common.
Rab9 promoter act: activators of Rab9 promoter | Potency, µM (top dose mostly 9.22 µM), for the others: at the highest dose activation, negative = inhibition, hits mostly activators | Huh7 Rab9 promoter-luciferase reporter, luminescence, 24 h | 320,000 tested, 2.8% active; note: % of control where 0% means no effect; nearly all actives have a fitted effect of over 60% in size
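Stable Rab9-luc Huh7, 1500 cells/well, 2 h settle; cmpd in DMSO, 24 h, 37 °C/5% CO2; luciferase reagent 10 min RT; luminescence.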
FLuc counter: firefly luciferase modulation, counter-screen for miR-21 project; P08659; purified FLuc, Km substrates, luminescence inhibition; Potency, µM (doses to about 57.5 µM), without a hit: top-dose activity change, negative = inhibition, most hits filed as inhibitors; 360,000 tested, 6.9% active; AID 588342;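 note: plate controls were vehicle for no effect and reference inhibitor for full effect; nearly all actives have a fitted effect of over 55% in size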
Target sequence (P08659 whole entry, looked up): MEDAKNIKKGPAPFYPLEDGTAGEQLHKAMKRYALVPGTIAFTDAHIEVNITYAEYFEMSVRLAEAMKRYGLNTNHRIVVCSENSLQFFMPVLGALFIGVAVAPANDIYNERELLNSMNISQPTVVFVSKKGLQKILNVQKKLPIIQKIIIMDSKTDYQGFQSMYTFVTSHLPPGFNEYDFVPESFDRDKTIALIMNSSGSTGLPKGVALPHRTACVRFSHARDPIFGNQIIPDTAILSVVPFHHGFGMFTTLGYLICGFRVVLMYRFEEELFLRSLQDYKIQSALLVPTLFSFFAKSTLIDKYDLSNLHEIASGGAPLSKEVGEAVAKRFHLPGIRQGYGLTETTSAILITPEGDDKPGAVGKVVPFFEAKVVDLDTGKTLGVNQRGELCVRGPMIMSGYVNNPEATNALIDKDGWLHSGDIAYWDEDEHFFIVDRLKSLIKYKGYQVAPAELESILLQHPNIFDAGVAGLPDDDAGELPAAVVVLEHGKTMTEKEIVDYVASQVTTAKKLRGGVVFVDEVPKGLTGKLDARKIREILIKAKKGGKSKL
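Biochemical qHTS of compounds, final roughly 60 µM downward over six points, against 10 nM purified firefly luciferase using Km concentrations of substrates (10 uM D-luciferin, 10 uM ATP) in Tris acetate pH 7.5 buffer; luminescence output.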
ELG1 genotox: genotoxicity induction in ELG1-luciferase HEK293T cells | HEK293T ELG1-luciferase reporter, luminescence, 16 h | Potency, µM (highest dose often 46 µM), for the others: at the top dose activity change, positive = activation, usual class: activators | 330,000 tested, 1.3% active | AID 504466; note: % of control where 0% means no effect; nearly all actives have a fitted effect of over 60% in size
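HEK293T cells expressing luciferase-tagged ELG1 were exposed to compound or DMSO vehicle for 16 hr at 37 °C and 5% CO2. Luciferase activity was then measured with ONE-Glo after 30 min at room temperature.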
NPC1 promoter act: activates the NPC1 promoter; Huh7 NPC1 promoter luciferase reporter, 24 h; Potency, µM (titrated, usually from 9.22 µM), without a hit: at the highest dose activation, hits mostly activators; 320,000 tested, 2.4% active; AID 485313; note: % of control where 0% means no effect; nearly all actives have a fitted effect of over 60% in size
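Cells: Huh7 expressing luciferase under the NPC1 promoter, 1500/well. Seeded 2 h, compound added, incubated 24 h at 37 °C. Luciferase reagent, 10 min ambient, then luminescence.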
SMN2 splice up: SMN2 splice variant enhancement; Potency, µM (highest dose often 46.1 µM), for the others: top-dose activity change, positive = activation, hits mostly activators; HEK293 SMN2-luciferase splicing reporter, luminescence, 30-36 h; 210,000 tested, 2.8% active; AID 1458; note: % of control where 0% means no effect; nearly all actives have a fitted effect of over 55% in size
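HEK293 cells carry an SMN2 […]–luciferase reporter in which exon 7 inclusion puts luciferase in frame. Cells were plated 10-12 h before compound addition, then incubated 30-36 h at 37C. ONE-Glo luminescence was read; sodium butyrate at 4.5 mM final served as control.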
KinaseGlo FLuc: counter-screen: inhibitors of Kinase-Glo firefly luciferase. Kinase-Glo luciferase, ATP luminescence, 8 min. Potency, µM (titrated, usually from 38.3 µM), for the others: at the top dose activity change, negative = inhibition, hits mostly inhibitors. 200,000 tested, 0.28% active. AID 1379; note: % is set by controls: 0 for no effect and ±100 for the full control effect; nearly all actives have a fitted effect of over 60% in size
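Recombinant Kinase-Glo luciferase, 10 uM ATP (linear range), luciferin; imidazole pH 7.2 / KCl / MgCl2 / Tween / BSA buffer; 8 min RT; luminescence.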
* = called active by the depositor; ? = inconclusive; . = not tested or not shown; [ ] = remark or other dose. Calls come from the whole dose curve; as a rule, active = well fitted curve in the direction sought with a large enough effect; inconclusive = small, poorly fitted or top-dose-only effect, or another doubt; inactive = no such curve, though single readings can be large; an effect the other way counts as inactive or inconclusive. Potency is the fitted concentration of half-maximal effect.

SMILES	Rab9 promoter act	FLuc counter	ELG1 genotox	NPC1 promoter act	SMN2 splice up	KinaseGlo FLuc
N#Cc1nc(COc2cccc(Cl)c2)oc1NCc1ccco1	?	19µM*	?	19%	12%	3%
Cc1cc(N2CCN(c3ccccc3F)CC2)nc2cc(O)ccc12	10%	15µM*	7%	3%	-15%	0%
CCOc1ccc(-c2nnc(SCC(=O)N3CCCC3)o2)cc1	?	21µM*	?	?	.	.
CN(C)C(=O)c1ccc(-c2nc(Nc3ccncc3)c3ccccc3n2)cc1	.	.	.	.	?	-2%
Cc1ccccc1-c1nc(-c2ccc(NC(=O)c3ccc(Br)o3)cc2)no1	?	?	?	?	3%	0%
COc1ccccc1N/C=C/c1onc(C)c1[N+](=O)[O-]	0.4µM*	0.3µM*	?	1µM*	1.1µM*	11µM*
COCCN(CCOC)Cc1c(O)ccc2c1O/C(=C\c1ccco1)C2=O	-2%	-5%	-2%	-1%	.	.
CC1C=CCC2C(=O)N(c3cccc(C(=O)N4CCN(c5ccc(F)cc5)CC4)c3)C(=O)C12 (stereo not drawn)	3.2µM*	12µM*	?	2.8µM*	?	-6%
Cc1ccccc1C(=O)Nc1c2c(nn1C(C)(C)C)CS(=O)(=O)C2	0%	4%	-1%	2%	.	.
Cc1ccn2cc(C(=O)Nc3ccc4c(c3)OCCO4)nc2c1	1µM*	1.9µM*	5.8µM*	1.4µM*	?	-8%
O=C(COc1ccccc1Br)c1ccc(O)cc1O	13%	?	2%	11%	4%	-2%
CC(=O)c1sc(NC(=O)c2cccnc2Cl)nc1C	22%	?	7%	11%	.	-12%
O=C(NC1CCCCC1)C(=O)c1c[nH]c2ccccc12	3.2µM*	11µM*	15µM*	?	.	.
CCOC(=O)C1CCN(C(=O)c2cccc(S(=O)(=O)N3CCc4ccccc43)c2)CC1	-11%	-1%	0%	0%	.	.
O=C1NN(c2ccc(Cl)cc2)C(=O)/C1=C\c1ccc(-c2cccc(C(=O)O)c2)o1	14%	17µM*	15%	7%	26%	1%
Cc1csc(NC(=O)c2ccccc2)n1	3.5µM*	9.5µM*	?	4µM*	.	.
Cc1ccc2nc(/C(C#N)=C\c3cc(O)ccc3[N+](=O)[O-])[nH]c2c1	0%	19µM*	1%	-1%	3%	0%
Cc1noc(C)c1C(=O)Nc1nc2ccc(Cl)cc2s1	?	2.4µM*	?	?	.	.
Cc1ccc(-c2nn(CCC(=O)O)cc2/C=C\C(=O)c2ccc(Br)cc2)cc1	-2%	-15%	-4%	-15%	-39%	-1%
N#Cc1ccc(/C=C/C(=O)c2ccccc2)cc1	5%	5.4µM*	?	18%	.	.
Cc1ccc2nc3n(c(=O)c2c1)CCCCC3	20%	?	15%	15%	?	-8%
Cc1ccc(/C=C/c2ccc3cccc(O)c3n2)s1	3.2µM*	2.7µM*	21µM*	4µM*	.	.
Cc1cc(C)cc(OCc2ccc(C(=O)O)o2)c1	1%	-19%	?	3%	?	-2%
Cn1cc(Cl)c(C(=O)Nc2nc3ccc(Cl)cc3s2)n1	1.4µM*	3.4µM*	?	2.8µM*	22µM*	-18%
COc1cccc2cc(CC(=O)c3ccc(C)c(C)c3)c(=O)oc12	24%	17µM*	9%	6%	.	.
COc1ccc(C(=O)NCCNC(=O)c2ccccn2)cc1	-1%	2%	3%	-4%	.	.
CCOc1ccc(N=Nc2c(C)[nH]n(-c3ccccc3)c2=O)cc1	4%	?	-5%	17%	.	.
O=C(Nc1ccc2c(c1)OCCO2)c1ccc(Cl)c(Cl)c1	1.4µM*	4.8µM*	2.6µM*	1.6µM*	.	.
O=C(Cn1nnc(-c2cccs2)n1)N1CCOCC1	4%	0%	13%	-3%	-1%	-2%
CCn1nc(-c2ccccc2)c(-c2ccccc2)c(C(=O)Nc2ccccc2C#N)c1=O	.	-1%	.	.	-6%	.
